Screening data deposited in PubChem by National Center for Advancing Translational Sciences (NCATS).
BAZ2B inh: BAZ2B (human) inhibition. AID 504333. 360,000 compounds, 4.4% hits. Q9UIF8. Potency, µM (highest dose often 114 µM), for the others: top-dose activity change, negative = inhibition, actives largely listed as inhibitors. AlphaScreen BAZ2B-H3K14Ac peptide displacement; note: % is set by controls: 0 for no effect and ±100 for the full control effect; nearly all actives have a fitted effect of over 60% in size
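BAZ2B 50 nM plus b-H3(5-23)K14Ac 50 nM, PBS pH 7.4/0.01% Tween-20, 30 min RT; compound added (max 110 uM), 30 min RT; streptavidin donor/Ni-chelate acceptor beads 10 ug/mL final, 20 min dark; AlphaScreen read.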
G9a block: inhibitors of human histone lysine methyltransferase G9a; G9a H3K9 monomethylation, AlphaScreen, 2 h; Potency, µM (top dose mostly 102 µM), for the others: at the top dose activity, negative = inhibition, usual class: inhibitors; 350,000 compounds, 8.8% hits; AID 504332; note: % is set by controls: 0 for no effect and ±100 for the full control effect; nearly all actives have a fitted effect of over 75% in size
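Readings reflect AlphaScreen signal from monomethyl-H3K9 antibody detection. HMT at 20 nM; substrate b-H3K9 500 nM; cofactor SAM 20 uM; 2 h RT reaction; compounds tested as titrations in qHTS with 15 min preincubation.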
HP1b binding inh: blocks HP1-beta chromodomain binding to methylated histone tails; Potency, µM (top dose mostly 114 µM), for inactives: at the highest dose activity change, negative = inhibition, actives largely listed as inhibitors; 390,000 compounds, 0.56% hits; AlphaScreen HP1-beta / biotin-H3K9me3 peptide binding; note: nearly all actives have a fitted effect of over 70% in size
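AlphaScreen: HP1-beta (50 nM) preformed 30 min with biotin-H3(1-18)K9me3 peptide (50 nM) in PBS pH 7.4, 0.01% Tween-20. Compound added for 30 min at RT, then streptavidin donor/nickel chelate acceptor beads (10 ug/mL) for 30 min.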
JMJD2A Tudor: inhibitors of human JMJD2A Tudor domain | O75164 | Potency, µM (top dose mostly 114 µM), for the others: at the top dose activity change, negative = inhibition, actives largely listed as inhibitors | AlphaScreen JMJD2A-Tudor / H3K4me3 peptide binding | 390,000 compounds, 4.4% hits; note: % is set by controls: 0 for no effect and ±100 for the full control effect; nearly all actives have a fitted effect of over 50% in size
PLK1 PBD block: inhibitors of human PLK1 polo-box domain binding; P53350; AID 720504; Plk1 PBD binding of FITC phosphopeptide, fluorescence polarization; Potency, µM, without a hit: max response, negative = inhibition, most hits filed as inhibitors; 360,000 compounds, 2.8% hits; note: series mostly up to about 57 µM; % is set by controls: 0 for no effect and ±100 for the full control effect; nearly all actives have a fitted effect of over 65% in size
Sfp PPTase inh: inhibitors of Bacillus subtilis Sfp phosphopantetheinyl transferase; Q9F4F7; Biochemical Sfp PPTase activity, qHTS; Potency, µM, without a hit: largest response in the series, negative = inhibition, usual class: inhibitors; 310,000 compounds, 3.5% hits; AID 1490;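 note: the enzyme is Sfp with the accession as filed and its product quenches rhodamine fluorescence; 0% = enzyme reaction without inhibitor and -100% = no enzyme wells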
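Compounds were incubated with enzyme (final 15 nM) for 15 min at room temperature before substrate addition started the reaction. Fluorescence at 525 nm excitation, 598 nm emission was recorded immediately and after 30 minutes.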
Starred values were filed as active, the others as inactive; [ ] = another dose, or the depositor's remark. Only some compounds are listed: those with a hit (about 12% of all), similar ones and a draw of the others. Calls come from the whole dose curve; as a rule, active = well fitted curve in the direction sought with a large enough effect; inconclusive = small, poorly fitted or top-dose-only effect, or another doubt; inactive = no such curve, though single readings can be large; an effect the other way counts as inactive or inconclusive. Potency is the fitted concentration of half-maximal effect.

How did NNc1cc([N+](=O)[O-])cc2c1C(=O)N(Cc1ccccc1)S2=O (stereo not given) do in these assays?
BAZ2B inh: inconclusive; G9a block: 2.82µM*; HP1b binding inh: -1.8%; JMJD2A Tudor: 56.2µM*; PLK1 PBD block: inconclusive; Sfp PPTase inh: 22.4µM*

What do the screens show for `COc1cc(OC)c(NC(=O)Cn2c(=O)oc3cc(S(=O)(=O)N4CCCC4)ccc32)cc1Cl`?
BAZ2B inh: 1.4%; G9a block: -2.9%[59 µM]; HP1b binding inh: 6.5%; JMJD2A Tudor: -22.1%

Results for O=C(CSc1nnc(C2COc3ccccc3O2)o1)N1CCOCC1 (stereo not given) ?
BAZ2B inh: 8.2%; G9a block: inconclusive; HP1b binding inh: 36.8%; JMJD2A Tudor: 5.5%; PLK1 PBD block: -1.1%; Sfp PPTase inh: 5.7%

How did CCOc1ccc2nc(NC(=O)CSc3nc(-c4ccccc4)c(C#N)c(=O)[nH]3)sc2c1 do in these assays?
BAZ2B inh: -26.8%; G9a block: inconclusive; HP1b binding inh: inconclusive; JMJD2A Tudor: 50.1µM*; PLK1 PBD block: 21.2µM*; Sfp PPTase inh: 9.4%

What do the screens show for `OCCC1CN(Cc2ccccc2-c2ccco2)CCN1Cc1ccccc1` (stereo not given)?
BAZ2B inh: -30.3%; G9a block: inconclusive; HP1b binding inh: 3.1%; JMJD2A Tudor: -28.3%; PLK1 PBD block: -18.6%; Sfp PPTase inh: 5.5%

What do the screens show for `Cc1cccc2sc(NNC(=O)c3ccc(S(=O)(=O)N4CCCC(C)C4)cc3)nc12` (stereo not given)?
BAZ2B inh: 10.5%; G9a block: 25.1µM*; HP1b binding inh: -24.4%; JMJD2A Tudor: 11.2µM*; PLK1 PBD block: -14.1%; Sfp PPTase inh: inconclusive

How did CCOc1ccc(Nc2nc(C)c(NC(=O)c3cccc(F)c3)c(Nc3ccc(OCC)cc3)n2)cc1 do in these assays?
BAZ2B inh: 2.6%; G9a block: 20µM*; HP1b binding inh: 39.1%; JMJD2A Tudor: inconclusive

Results for Cc1oc(-c2ccc3c(c2)OCCO3)cc1C(=O)NC(CCC(=O)O)C(=O)O (stereo not given) ?
BAZ2B inh: inconclusive; G9a block: inconclusive; HP1b binding inh: 46.3%; JMJD2A Tudor: -11.1%; PLK1 PBD block: -3.5%; Sfp PPTase inh: 17.8µM*

What do the screens show for `CC1(C)Cc2c(sc(NC(=O)c3ccccc3)c2C(=O)O)CO1`?
BAZ2B inh: -34.8%; G9a block: 44.7µM*; HP1b binding inh: -16.7%; JMJD2A Tudor: -4.5%; PLK1 PBD block: 13.4µM*; Sfp PPTase inh: -20.7%

What do the screens show for `O=C(Nc1sc2c(c1C(=O)O)CCCC2)c1ccc(Cl)cc1`?
BAZ2B inh: -30.0%; G9a block: 14.8%[59 µM]; HP1b binding inh: 24.7%; JMJD2A Tudor: -23.3%; PLK1 PBD block: -21.6%; Sfp PPTase inh: 8.0%

How did O=C(COC(=O)/C=C/c1cccs1)Nc1cccc(S(=O)(=O)N2CCCC2)c1 do in these assays?
BAZ2B inh: -17.9%; G9a block: 10.9%[12.7 µM]; HP1b binding inh: 41.6%; JMJD2A Tudor: -25.1%; PLK1 PBD block: 2.5%; Sfp PPTase inh: 22.8%

What do the screens show for `C=CCN=c1scc(-c2ccc3c(c2)NC(=O)CO3)n1/N=C(\C)c1ccccn1`?
BAZ2B inh: inconclusive; G9a block: inconclusive; HP1b binding inh: 5.7%; JMJD2A Tudor: -27.9%; PLK1 PBD block: inconclusive; Sfp PPTase inh: 4.1%

How did N#Cc1nc(-c2ccco2)oc1N1CCN(c2ccccc2)CC1 do in these assays?
BAZ2B inh: 12.6µM*; G9a block: inconclusive; HP1b binding inh: inconclusive; JMJD2A Tudor: inconclusive; PLK1 PBD block: -0.6%; Sfp PPTase inh: -7.1%

What do the screens show for `CCOc1ccc(N2CC(NC(=O)c3ccc4ccccc4c3)CC2=O)cc1` (stereo not given)?
BAZ2B inh: 6.7%; G9a block: -20.6%; HP1b binding inh: 8.2%; JMJD2A Tudor: -6.1%; PLK1 PBD block: -9.8%

Results for COC(=O)c1cc2c(ccc3ccccc32)oc1=O ?
HP1b binding inh: 68.2%; JMJD2A Tudor: 12.5%; PLK1 PBD block: -2.2%

What do the screens show for `O=C(NCc1ccccc1)c1ccc2c(=O)n(CC3CCCO3)c(=S)[nH]c2c1` (stereo not given)?
BAZ2B inh: 8.5%; G9a block: -14.8%; HP1b binding inh: 41.2%; JMJD2A Tudor: 89.1µM*; PLK1 PBD block: -4.3%; Sfp PPTase inh: 2.9%

Results for OC(CNCc1ccc(Cl)cc1)COc1ccccc1 (stereo not given) ?
BAZ2B inh: 56.2µM*; G9a block: -46.1%; HP1b binding inh: inconclusive; JMJD2A Tudor: 20µM*; PLK1 PBD block: -6.0%; Sfp PPTase inh: -24.7%

How did Cc1ccc(NC(=O)CN2C(=O)COc3ccc(S(=O)(=O)N4CCCCC4)cc32)cc1N(C)C do in these assays?
BAZ2B inh: -38.8%; G9a block: -39.1%[59 µM]; HP1b binding inh: 14.3%; JMJD2A Tudor: -24.9%

Results for CCCN1C(=O)C2(C(C(=O)c3ccc(C)o3)=C(O)C(=O)N2CCCOC)c2ccccc21 (stereo not given) ?
BAZ2B inh: -12.9%; G9a block: inconclusive; HP1b binding inh: 10.9%; JMJD2A Tudor: -20.6%; PLK1 PBD block: -5.1%; Sfp PPTase inh: -1.8%

Results for CN(C)C(=O)NC1C=CS(=O)(=O)C1 (stereo not given) ?
BAZ2B inh: 4.3%; G9a block: -41.2%; HP1b binding inh: 22.8%; JMJD2A Tudor: -4.8%; PLK1 PBD block: -6.6%; Sfp PPTase inh: -25.2%

What do the screens show for `CCn1c(C(=O)NCCCN2CCc3ccccc3C2)cc2sccc21`?
BAZ2B inh: inconclusive; G9a block: inconclusive; HP1b binding inh: 1.7%; JMJD2A Tudor: inconclusive; PLK1 PBD block: -8.2%; Sfp PPTase inh: -19.5%

Results for O=C(Oc1cccc2cccnc12)c1ccco1 ?
BAZ2B inh: 70.8µM*; G9a block: 25.8%[59 µM]; HP1b binding inh: 27.9%; JMJD2A Tudor: -17.0%; PLK1 PBD block: -6.6%; Sfp PPTase inh: -22.1%

How did CCOc1ccc(NC(=O)CC2C(=O)OCCN2CC)cc1 (stereo not given) do in these assays?
BAZ2B inh: inconclusive; G9a block: 2.24µM*; HP1b binding inh: 0.5%; JMJD2A Tudor: -14.6%

Results for N#CC1=C2SCN(Cc3ccco3)CN2C(=O)CC1c1ccccc1F (stereo not given) ?
BAZ2B inh: 56.2µM*; G9a block: 0.282µM*; HP1b binding inh: 44.7µM*; JMJD2A Tudor: 5.01µM*; PLK1 PBD block: 26.7µM*; Sfp PPTase inh: 2µM*

How did Cc1ccc(OCC(=O)O/N=C(\N)Cc2ccc(Cl)cc2)cc1 do in these assays?
BAZ2B inh: 160.3%; G9a block: 97.1%; HP1b binding inh: 86.1%; JMJD2A Tudor: inconclusive; PLK1 PBD block: 2.67µM*; Sfp PPTase inh: 4.7%
